Screening data: PubChem BioAssay, The Scripps Research Institute Molecular Screening Center
LYPLA2 inh: LYPLA2 (human) inhibition in PME1 counter-screen; O95372; actives 0.38% (n = 320,000); recombinant LYPLA2, FP-Rh probe fluorescence polarization; AID 2177; inhibition, % at 5.9 µM;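 active = inhibition above the screen-wide mean plus 3 SD, limit set per campaign, cut at about 26% in these data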
PAD4 inh: blocks human protein arginine deiminase 4 | AID 485272 | actives 0.41% (n = 330,000) | recombinant PAD4, RCA probe fluorescence polarization | inhibition, % at 6.36 µM;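 active = percent inhibition above a cutoff equal to the mean of all tested compounds plus 3 SD, cut at about 15% in these data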
LYPLA1 inh: counter-screen for PME1 inhibitors: inhibitors of human LYPLA1. O75608. recombinant LYPLA1, FP-Rh probe fluorescence polarization. inhibition, % at 5.9 µM. actives 0.16% (n = 320,000);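 active = inhibition above the mean of all tested compounds plus 3 SD, set per campaign, cut at about 14% in these data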;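 also: inhibitors block serine hydrolase probe labeling of LYPLA1 so polarization falls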
Target sequence (O75608 whole entry, looked up): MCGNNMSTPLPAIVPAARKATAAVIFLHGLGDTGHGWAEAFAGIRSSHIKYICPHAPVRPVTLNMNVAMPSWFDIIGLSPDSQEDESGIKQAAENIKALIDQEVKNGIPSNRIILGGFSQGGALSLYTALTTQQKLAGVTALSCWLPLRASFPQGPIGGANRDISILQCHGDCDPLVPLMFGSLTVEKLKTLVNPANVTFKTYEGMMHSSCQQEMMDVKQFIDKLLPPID
PME-1 primary: PME-1 (human) inhibition; recombinant PME-1, FP-Rh probe fluorescence polarization; inhibition, % at 5.9 µM; actives 0.53% (n = 320,000); AID 2130;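 active = inhibition above the campaign mean of all compounds plus 3 SD, cut at about 26% in these data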;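 also: competitive labeling of PME-1 active site by serine hydrolase directed probe; inhibitors block probe labeling so polarization falls and inhibition rises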
Fam108B inh: counter-screen for RBBP9 inhibitors: inhibitors of mouse Fam108B | recombinant Fam108B, FP-Rh probe fluorescence polarization | inhibition, % at 9.51 µM | actives 0.33% (n = 300,000) | AID 1947;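 active = inhibition above the screen mean inhibition plus 3 SD, computed separately per campaign, cut at about 18% in these data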;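 also: inhibitors lower polarization as less probe binds the enzyme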
GSTO1 counter: counter-screen for RBBP9 inhibitors: inhibitors of human GSTO1; P78417; recombinant GSTO1, activity-based probe fluorescence polarization; inhibition, % at 5.96 µM; actives 1.1% (n = 300,000);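 active = inhibition above the campaign mean inhibition plus 3 SD, cut at about 35% in these data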
Target sequence (P78417 whole entry, looked up): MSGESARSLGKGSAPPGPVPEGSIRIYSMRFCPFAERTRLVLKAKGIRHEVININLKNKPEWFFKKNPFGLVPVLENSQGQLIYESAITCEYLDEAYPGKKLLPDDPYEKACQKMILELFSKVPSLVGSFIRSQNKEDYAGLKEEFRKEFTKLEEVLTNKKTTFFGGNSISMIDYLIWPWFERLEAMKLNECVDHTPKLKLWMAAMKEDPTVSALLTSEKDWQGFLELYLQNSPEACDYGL
PAD4 confirm: PAD4 (human) inhibition, confirmed. shares compounds with PAD4 inh. recombinant PAD4, RCA probe fluorescence polarization. inhibition, % at 6.36 µM. actives 28% (n = 1,200). AID 488796;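 active = mean inhibition across replicates above the hit cutoff set by the earlier primary screen, cut at about 15% in these data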;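 also: inhibitors block active-site labeling by the probe so polarization falls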
Of the large screens only hits and unclear results are named; the others gave an inactive call (follow-up assays come after a bar, where shown). Compounds with a hit are over-represented: about 1.8% of the library has one in this group of screens.

CCc1ccc2c(c1)C1(NN=C(c3ccc(C)cc3)S1)C(=O)N2 (centres undefined)	none
CCC(=O)c1ccc(OCC(=O)N2CCCC2)c(OC)c1	none
CCN(CC(=O)Nc1c(F)cccc1F)C(=O)C1COc2ccccc2O1 (centres undefined)	none (no result: Fam108B inh, GSTO1 counter)
CC1=NN(c2ccccc2)C(=O)C1C=Nc1ccc(N(C)C)cc1 (centres undefined)	PAD4 inh 51, GSTO1 counter 63 | PAD4 confirm inactive
Cc1noc(NS(=O)(=O)c2ccc(NC(=O)CSc3nc4ccccc4s3)cc2)c1C	PAD4 inh 19 | PAD4 confirm inactive
COC(=O)c1cnn(-c2ccccc2)c1C(OC)OC	PAD4 inh 18 | PAD4 confirm inactive
CCOC(=O)C1=C(C)NC(=O)NC1c1c(O)ccc2ccccc12 (centres undefined)	none
O=C(Oc1ccc(-c2cnc3ccccc3n2)cc1)c1ccco1	PAD4 inh 36 | PAD4 confirm 35
CCOc1ccc(NC(=O)CC2C(=O)N(c3cccc(OC)c3)C(=O)N2CCOC)cc1 (centres undefined)	none
CCOc1ccccc1C(=O)NCC(=O)NCCCc1ccccc1	PAD4 inh 62 | PAD4 confirm inactive
COc1cc(C)c(NC(=O)c2cccc(S(=O)(=O)N3CCCC3)c2)cc1OC	none (no result: LYPLA2 inh, LYPLA1 inh, PME-1 primary, Fam108B inh, GSTO1 counter)
CC1=CC(=O)C(C(C)C)=CC1=NC(=O)c1ccc(C)cc1	none
COc1cccc2cc(C(=O)NC3CC(C)(C)NC(C)(C)C3)c(=O)oc12	PAD4 inh 79 | PAD4 confirm inactive
O=C(NCCCN1CCOCC1)c1cc2c([nH]c3ccccc32)c(-c2cccc(Br)c2)n1	PAD4 inh 46 | PAD4 confirm 31
Cc1ccc(-n2nc(C)c3c2OC(N)=C(C#N)C3c2ccc(F)cc2)cc1 (centres undefined)	PAD4 inh 43, GSTO1 counter 42 | PAD4 confirm inactive
COc1cccc(C2C(C(=O)Nc3ccccc3)=C(C)N=c3s/c(=C/c4ccc(OCC(=O)O)cc4)c(=O)n32)c1 (centres undefined)	PAD4 inh 19 | PAD4 confirm inactive
CCCc1cc(=O)oc2cc(C)cc(OC(C)C(=O)NCCN3CCOCC3)c12 (centres undefined)	none
Nc1c(Cl)cnc(C(Cl)(Cl)Cl)c1Cl	none
O=C1CC(Sc2cccs2)C(=O)N1c1ccccc1 (centres undefined)	PAD4 inh 24 | PAD4 confirm inactive
O=C1[C@@H]2C(c3cccnc3)=NO[C@@H]2C(=O)N1c1ccc2ccccc2c1	none
COc1ccccc1N1CCN(C(=O)CCC(=O)N2CCN(c3ccc(F)cc3)CC2)CC1	PAD4 inh 23 | PAD4 confirm inactive
COCCCNc1nc2ccccc2[nH]c1=O	none
COc1ccc(C2C(C#N)=C(C)NC(C)=C2C(=O)OC(C)C)c(OC)c1 (centres undefined)	none
O=C1CCCC(O)=C1N=Nc1c(Cl)cc(Cl)cc1Cl	PAD4 inh 36 | PAD4 confirm inactive
C=CCSc1nc(N)c2c(C)c(C)sc2n1	none
CC(=O)N1CCN(c2ccc(NS(=O)(=O)c3ccc(C)cc3)cc2)CC1	PAD4 inh 24 | PAD4 confirm inactive
O=S(=O)([N-]c1nc2ccccc2nc1-[n+]1ccc(-c2ccncc2)cc1)c1ccccc1	none
CCOC(=O)C1CCN(C(=O)c2ccc(C)o2)CC1	none (no result: LYPLA2 inh, LYPLA1 inh, PME-1 primary, Fam108B inh, GSTO1 counter)
Cc1ccc(N=Cc2c(O)ccc3ccccc23)cc1F	none
Cc1ccc(S(=O)(=O)N(CC(=O)NCC2CCCO2)c2cccc([N+](=O)[O-])c2)cc1 (centres undefined)	none
C(=N\n1cnnc1)/c1ccc2c(c1)OCCO2	PAD4 inh 18 | PAD4 confirm inactive
S=c1[nH]nc(-c2cc(-c3ccccc3)n[nH]2)n1/N=C/c1cccc(Cl)c1	PAD4 inh 16 | PAD4 confirm inactive
Cc1nn(-c2cccc(Cl)c2)c2c1C(c1cccnc1)C(C#N)=C(N)O2 (centres undefined)	PAD4 inh 62 | PAD4 confirm inactive
Cc1ccc(C)c(NC(=O)COC(=O)CCNC(=O)c2ccco2)c1	none (no result: Fam108B inh, GSTO1 counter)
COc1ccc(N2C(=O)CSC23C(=O)N(CC(=O)NC2CCCC2)c2ccccc23)cc1 (centres undefined)	PAD4 inh 16 | PAD4 confirm inactive
Cc1ccc2c(C)c(C(=O)NCCN3CCCC(O)C3)oc2c1C (centres undefined)	none
O=c1[nH]cnc2cc(-c3ccc(Br)cc3)sc12	none
Cc1nn(-c2cccc(Cl)c2)c2c1C(c1ccncc1)C(C#N)=C(N)O2 (centres undefined)	PAD4 inh 34 | PAD4 confirm inactive
CCN1C=C(Cc2ccc(OC)cc2)C2=C(C1)C(c1ccc(OC)cc1)C(C#N)=C(N)O2 (centres undefined)	PAD4 inh 42 | PAD4 confirm inactive
N#CC(C#N)=C1C=C2C=C(N3CCCCC3)CCC2CC1 (centres undefined)	PAD4 inh 49 | PAD4 confirm 21
COc1cc(C=O)ccc1OCc1ccc(Cl)nc1	none
COc1cc(/C=C2\C(=O)N(CCC#N)N=C2C)c(Br)cc1OC(C)C	PAD4 inh 71, GSTO1 counter 36 | PAD4 confirm inactive
COc1ccc(CCNC(=O)c2c[nH]c3ccc(F)cc3c2=O)cc1OC	PAD4 inh 83 | PAD4 confirm inactive
CCOC(=O)C1=C(C)N=c2s/c(=C/c3ccc(OCC(=O)O)cc3)c(=O)n2C1c1cc(OC)c(OC)c(OC)c1 (centres undefined)	PAD4 inh 25 | PAD4 confirm inactive
CC(=O)N1CCN(c2ccc(N)cc2)CC1	PAD4 inh 25 (no result: Fam108B inh, GSTO1 counter) | PAD4 confirm inactive
O=C(O)c1ccc2c(c1Nc1ccccc1)C(=O)c1ccccc1C2=O	none
Cc1nc(SCC(=O)c2ccccc2)[nH]c(=O)c1Oc1ccc(Cl)cc1	PAD4 inh 21 | PAD4 confirm inactive
O=C(O)/C=C/C(=O)N1N=C(c2ccco2)CC1c1ccco1 (centres undefined)	none
CCN1CCCC1CNC(=O)C(=O)NCCc1ccc(OC)c(OC)c1 (centres undefined)	none
O=c1cc(CN2CCOCC2)c2ccc(O)c(O)c2o1	none
CCCC(=O)Nc1ccc(C(=O)NNC(=S)NC(=O)c2cccs2)cc1	none
NS(=O)(=O)c1ccc(NC(=S)NCc2ccc(Cl)cc2)cc1	PAD4 inh 20 | PAD4 confirm inactive
CCCn1nc(C(=O)NC2CCCCCC2)c2ccccc2c1=O	none (no result: Fam108B inh, GSTO1 counter)
COC(=O)CNC(=O)c1ccc(F)cc1	none
